# PubChem BioAssay (NCI)
# About 83,000 compounds went through this panel and 20% of them were active in at least one assay; those are over-represented in the sample as a whole.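 Cells were grown in 96-well plates and exposed to the test compound at a single concentration for 48 hours; results are reported as percent growth, with values below 10 considered active.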 Values without a mark were called inactive. The source made the active and inactive calls.
# System: HL-60(TB) leukemia
# Assay: NCI-60 one-dose screen, 48 h (100 = growth as untreated, 0 = no growth, -100 = all killed)
# Conditions: 10 µM unless noted
row,Compound,growth
1,CN1CCN(c2ccc3nc(/N=C/c4ccc5sc(-c6ccc([N+](=O)[O-])cc6)nc5c4)sc3c2)CC1,109%
2,CC(=O)Nc1cccc(C2=CC(c3ccc(C)cc3)n3ncnc3N2)c1 (stereo unspecified),89.9%
3,Cc1ccsc1C(NC(=O)c1ccccc1)c1cc(Cl)c2cccnc2c1O (stereo unspecified),12.4%
4,CCN(CCN(C)C)C(=O)CNCc1cc(C(N)=O)ccn1,88.7%
5,C=C(C)[C@@H]1CC[C@]2(C(=O)N3CCN(C)CC3)CC[C@]3(C)[C@H](CC[C@@H]4[C@@]5(C)CC(CCCNC(C)=O)(CCCNC(C)=O)[C@H](OC(C)=O)C(C)(C)[C@@H]5CC[C@]43C)[C@@H]12,94%
6,CCCCCN1C=C/C(=C\C(=O)N(C)c2ccccc2Br)c2ccccc21,76.9%
7,Cc1nc2sc(C(=O)Nc3ccc(Cl)cc3)c(N)c2cc1C(O)c1ccccc1 (stereo unspecified),2.56% (active)
8,CCn1nc(C#Cc2c(C)ccc3c(Nc4ccc(Cl)cc4)nccc23)c2c(N)ncnc21,-16% (active)
9,Nc1nc2c(c3ncncc13)C(c1cccc(C(F)(F)F)c1)Cc1ncncc1-2 (stereo unspecified),10.7%
10,[O-][n+]1ccccc1CCN(O)CCc1cccc[n+]1[O-],74.2%
11,O=c1n(Cc2ccc3ccccc3c2)ccn1Cc1ccc2ccccc2c1,103%
12,CC1=CC(C)(C)Nc2ccc(Cc3ccc4c(c3)C(C)=CC(C)(C)N4)cc21,122%
13,CCCCNC(=O)c1cc(NCc2cc(O)ccc2O)ccc1O,3.56% (active)
14,COc1cc(-c2nn(-c3cccc(NC(=O)CCN4CCN(Cc5ccccc5)CC4)c3)cc2-c2ccncc2)ccc1Cl,-5.82% (active)
15,CN(C)CC1=NC2SC=C(c3ccccc3)C2C(=O)N1CC#N (stereo unspecified),86.1%
16,Cc1cccc(-n2c(C)nc3ccc(NC(=O)NCCCl)cc3c2=O)c1,113%
17,c1ccc(-c2nc3ccccc3[nH]2)c(OCCCCCOc2ccccc2-c2nc3ccccc3[nH]2)c1,22%
18,O=C(Nc1ccc(N=Nc2ccccc2)cc1)c1cccc2ccccc12,11.8%

row,Compound,growth
1,COc1ccc(-c2c(-c3cc(OC)c(OC)c(OC)c3)noc2N)cc1,12.5%
2,CCCCNCC(=O)Nc1ccc(C(=O)OCC)cc1,86.9%
3,COc1nc2ccccc2cc1-c1nc2c(cnn2-c2ccccc2)c(=O)[nH]1,11.2%
4,CCN(CC)CCCC(Nc1c2ccc(Cl)cc2nc2ccc(OC)cc12)c1ccc(Cl)cc1 (stereo unspecified),-16.2% (active)
5,O=C1/C(=C/c2ccc([N+](=O)[O-])s2)Oc2cc(Cl)ccc21,-11.7% (active)
6,COc1cc2cc3c(nc2cc1OC)CCN3Cc1ccc(NC(=O)Nc2ccc(F)cc2F)cc1,80.5%
7,C=C(C)[C@@H]1CC[C@]2(C(=O)N3CCOCC3)CC[C@]3(C)[C@H](CC[C@@H]4[C@@]5(C)C/C(=C/c6ccncc6)C(=O)C(C)(C)[C@@H]5CC[C@]43C)[C@@H]12,26.2%
8,CNC(=O)c1cccc(Cn2nc(C)c(NC(=O)c3ccc(COc4ccc(C(F)(F)F)cc4C)cc3)c2C)n1,36.7%
9,Nc1nc(N)c(NC(=O)CNc2ccc(C(=O)O)cc2)c(N)n1,107%
10,CCCCC/C=C\C/C=C/CCCCCCCCNC(=O)Nc1ccc([N+](=O)[O-])cc1,4.75% (active)
11,Cc1ccc(C(=O)Nc2ccc(CN3CCN(C)CC3)c(C(F)(F)F)c2)cc1C#Cc1cnc(N)c2ccccc12,-37.9% (active)
12,O=C(O)C#Cc1ccc(Cl)cc1,94.1%
13,Cn1cc(-c2ccc3c(c2)ncn3-c2ccc(CC(=O)Nc3cc(C(C)(C)C)on3)cc2)cn1,67.4%
14,CCCCCCCC(=O)SCC/C=C/[C@@H]1CC(=O)NCc2cccc(n2)CN(Cc2ccc(Cl)cc2)CC(=O)N[C@@H](C(C)C)C(=O)O1,13%
15,S=C1SCN(Cc2cccs2)CN1Cc1cccs1,91%
16,C=C(C)[C@@H]1CC[C@]2(CO)CC[C@]3(C)[C@H](CC[C@@H]4[C@@]5(C)CCCNC(C)(C)[C@@H]5CC[C@]43C)[C@@H]12,-51.9% (active)
17,Cn1c(/C(C#N)=C/c2ccc3ccccc3c2)cc2ccccc21,-6.93% (active)
18,Cc1ccc(S(=O)(=O)NCCNc2nccc(-c3c(-c4cccc(N)c4)nc4sccn34)n2)cc1,110%
